# tim10-1 inh: growth inhibitors of tim10-1 mutant yeast, primary screen, luminescence, uHTS; S. cerevisiae tim10-1 ts strain growth, BacTiter-Glo, 24 h; inhibition, % at 20 µM; actives 2.2% (n = 330,000); AID 463190, 2010;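 active means inhibition of at least 40%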;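 further: mutant grown at 25 °C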
# TIM10 inh: growth inhibitors of isogenic TIM10 control yeast, primary screen, counter-screen for tim10-1 yeast inhibitor project, luminescence, uHTS | actives 1.4% (n = 330,000) | S. cerevisiae TIM10 strain growth, BacTiter-Glo luminescence, 24 h | inhibition, % at 10 µM;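 active means inhibition of 40% or more at the single tested concentration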;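 further: wild-type TIM10 isogenic control strain grown at permissive 25 °C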
# tim23-1 inh: growth inhibitors of tim23-1 mutant yeast, primary screen, luminescence, uHTS; S. cerevisiae tim23-1 growth, BacTiter-Glo luminescence, 24 h; inhibition, % at 20 µM; actives 1.3% (n = 330,000); AID 463212, 2010;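 active means growth inhibition of the mutant yeast at or above 50%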;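 further: temperature-sensitive mutant grown at 25 °C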
# PfHsp90 set2: growth inhibition of PfHsp90-expressing yeast, primary screen, antimalarial PfHsp90 inhibitor project, S. cerevisiae, BacTiter-Glo luminescence, single point, set 2; BacTiter-Glo ATP, 48 h; yeast lacking PDR1 and PDR3 efflux regulators; inhibition, % at 9.4 µM; actives 0.32% (n = 310,000);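 active means every replicate shows inhibition above about 80%, whatever the replicate mean, limit read from the data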
# V-ATPase pH: regulators of yeast V-ATPase proton pumping, primary screen, pHLuorin cytosolic pH fluorescence | S. cerevisiae | response, % at 10 µM | actives 0.37% (n = 350,000); in the data active means response mostly above about 7.3%, no sharp cut-off; inactive means mostly below about 5.4%; further: actives read high
# tim10 confirm: growth inhibitors of wild-type TIM10 yeast, confirmation, counter-screen for tim10-1 synthetic lethality project, single concentration, luminescence, S. cerevisiae. actives 63% (n = 4,600). shares compounds with TIM10 inh. AID 463215, 2010. S. cerevisiae tim10 strain growth, BacTiter-Glo luminescence, 24 h. inhibition, % at 10 µM;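 active means inhibition of yeast growth at or above a set limit in either of two replicates at 10 µM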; further: this counterscreen used the strain with wild-type TIM10
# tim23-1 confirm: tim23-1 mutant yeast growth inhibitors, confirmation, luminescence, single concentration; shares compounds with tim23-1 inh; S. cerevisiae tim23-1 growth, BacTiter-Glo luminescence, 24 h; inhibition, % at 20 µM; actives 83% (n = 4,400); AID 463218, 2010;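 active means inhibition above about 39% in either of two replicate wells at 20 µM, limit read from the data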;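 further: temperature-sensitive tim23-1 mutant grown at 25 °C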
# VATPase regulator: yeast V-ATPase proton pumping modulators, confirmation, S. cerevisiae, pH-sensitive GFP, second cherry-pick; actives 2% (n = 980); S. cerevisiae pHLuorin cytosolic pH, V-ATPase proton transport; shares compounds with V-ATPase pH; response, % at 10 µM; in the data active means response above about 24%
# Hits are given with their value; - = inactive; . = not tested or not shown. The list is not random: actives were taken first. Their share in the collection is about 3.7%.
SMILES,tim10-1 inh,TIM10 inh,tim23-1 inh,PfHsp90 set2,V-ATPase pH,tim10 confirm,tim23-1 confirm,others
O=C(NC(=S)Nc1ccccc1)C1CCCCC1,-,-,-,-,-,.,.,
COc1ccc(-c2cc(=NC(CC(C)C)C(=O)O)c3cc(C)ccc3o2)cc1 (stereo not given),-,61,-,-,-,44,.,
CCc1ccc(NC(=O)Nc2ccsc2C(=O)OC)cc1,-,-,56,-,-,.,57,
O=C(CCl)Nc1cccc(Oc2ccccc2)c1,-,-,52,-,-,.,-,
CC(C)c1ccc2c(c1)C1(NN=C(c3ccccc3)S1)C(=O)N2 (stereo not given),-,51,50,-,-,40,54,
Cc1cccc(NC(=O)C2C(c3ccccc3)C2(Cl)Cl)c1 (stereo not given),-,46,52,-,-,33,51,
COc1cc(/C=C2\CCC/C(=C\c3ccc(O)c(OC)c3)C2=O)ccc1O,-,41,82,-,-,39,52,
CC1(C)Cc2c(cnn2-c2ccc(F)cc2)C(NC(=O)c2ccco2)C1 (stereo not given),-,-,-,-,-,.,.,
O=C(Nc1cc(C(F)(F)F)ccc1N1CCOCC1)c1cn2ccccc2n1,-,-,-,.,-,.,.,
Cc1nc(-c2cccc(NC(=O)C3CCCCC3)c2)cs1,-,-,-,-,-,.,.,
Cc1ccc(OCC(=O)Nc2cccc(S(=O)(=O)N3CCCCCC3)c2)c([N+](=O)[O-])n1,-,-,-,-,-,.,.,
Oc1c(Br)cc(Br)cc1/C=N/NC(=S)N[C@H]1CC2C=CC1C2 (stereo not given in full),-,46,57,-,-,48,68,
N=c1c2c(-c3ccccc3)c(-c3ccccc3)n(Cc3ccco3)c2ncn1Cc1ccccc1,-,-,86.5,-,-,.,58.7,
Cc1cccc(C)c1NC(=O)[C@@]1(CC(=O)O)CC(/C=C/c2ccccc2)=NO1,.,.,.,-,-,.,.,
Cn1c(=O)c(C(=O)NNC(=O)c2ccccc2Br)c(O)c2ccccc21,-,-,50.8,-,-,.,-,
COc1ccc(-c2[nH]n(-c3ccc([N+](=O)[O-])cc3)c(=O)c2C=NCc2ccncc2)cc1,-,43,-,-,-,-,.,
Cc1ccc(C)c(NS(=O)(=O)c2ccc(-c3cnc(C4CC4)o3)cc2)c1,-,-,-,-,-,.,.,
COc1ccc(NC(=O)c2ccco2)c(NC(=O)c2ccc([N+](=O)[O-])cc2)c1,-,-,-,-,-,.,.,
CC(C)(C)C(=O)Nc1ccccc1N1CCN(c2ccc(F)cc2)CC1,-,-,-,-,-,.,.,
COc1ccccc1C(=O)NC(=S)/C=C1/N(C)c2ccccc2C1(C)C,-,44,51,-,-,-,42,
Cc1c(C2(O)CCCCC2)[nH]c2ccc(C(F)(F)F)cc12,-,59,82,-,-,67,65,
Brc1ccc(CN2CCCCCC2)cc1,-,-,-,-,-,.,.,
CCN(CC(=O)Nc1ccccc1C(F)(F)F)C(=O)CN1C(=O)NC(C)(c2ccc3ccccc3c2)C1=O (stereo not given),.,.,.,-,-,.,.,
CSc1ccccc1OCc1cc(C(=O)NCCc2nc(C)cc(C)n2)no1,-,-,-,-,-,.,.,
CCOc1ccc(NC(=O)COC(=O)CC2CC3CCC2C3)cc1 (stereo not given),-,44,59,-,-,40,54,
SMILES,tim10-1 inh,TIM10 inh,tim23-1 inh,PfHsp90 set2,V-ATPase pH,tim10 confirm,tim23-1 confirm,others
O=C1[C@H]2C(c3ccccc3)=NN(c3ccccc3)[C@H]2C(=O)N1c1ccccc1,-,49,-,-,-,46,.,
CCCCCCCCCCCCCCCC[n+]1ccc(/C=N/O)cc1,-,50,51,106,-,-,49,
CCOC(=O)C1CCN(C(=O)COc2ccc(Br)cc2C)CC1,-,-,-,-,-,.,.,
Cc1cc(C)n(C(=O)COc2ccccc2[N+](=O)[O-])n1,-,-,-,-,-,.,.,
CCOC(=O)Cn1c2ccccc2c2nc3ccccc3nc21,-,-,-,-,-,.,.,VATPase regulator=-
CC1(C)CCC[C@]2(C)C(CS(=O)c3ccccc3)=C(C=O)CC[C@@H]12 (stereo not given in full),-,49,67,-,-,47,55,
CC(C)OC(=O)C(=O)NNc1ccccc1,-,-,-,-,-,.,.,
COC(=O)c1cc(S(=O)(=O)Nc2cccc(C)c2C)cn1C,-,84,-,-,11,-,.,VATPase regulator=-
Nc1ccc(-c2cc(-c3ccc(N)cc3)nc(-c3ccccc3)n2)cc1,-,-,-,-,-,.,.,
N/C(Cc1ccc([N+](=O)[O-])cc1)=N\OC(=O)c1ccc(Br)cc1,-,92,83,-,-,94,-,
NC(=O)c1oc2ccccc2c1NC(=O)c1ccc([N+](=O)[O-])o1,-,57,66,-,-,66,59,
CCCCn1c(=N)n(CC(O)c2ccccc2)c2ccccc21 (stereo not given),-,-,-,-,-,.,.,
O=C(O)Cn1c2ccccc2c2nc3ccccc3nc21,.,.,.,.,-,.,.,
O=C(/C=C/c1ccccn1)c1cc(Cl)cc(Cl)c1O,-,61,63,-,-,53,-,
O=C(O)c1ccc(N=Cc2c(O)ccc3ccccc23)cc1,-,-,58.4,-,-,.,56.2,
Cc1ccc(-n2nnnc2SCC(=O)NCC2(N3CCOCC3)CCCCC2)c(C)c1,-,-,-,-,-,.,.,
Oc1ccc(-c2cccc(-c3ccc(O)cc3)n2)cc1,-,44,-,.,-,32,.,
COc1cccc(N/N=C/c2cccc(Br)c2O)c1,-,57,58,-,-,36,69,
O=C(NC1CC2CCCC(C1)N2Cc1ccccc1)c1ccc([N+](=O)[O-])cc1 (stereo not given),-,-,-,-,-,.,.,
O=C(c1ccc([N+](=O)[O-])o1)N1CCN(c2nc3ccc(F)cc3s2)CC1,-,40,-,.,67,81,.,VATPase regulator=41
CC1CCN(CCCNC(=O)CCNC(=O)Cn2cnc3ccccc3c2=O)CC1,-,-,-,-,-,.,.,
CC(C)OC(=O)c1cccnc1SCC(=O)N(C)c1ccccc1,-,-,-,.,-,.,.,
CCCCCCCCC(NC(=O)c1ccc(C#N)cc1)C(=O)NCCC (stereo not given),-,-,-,-,-,.,.,
C/C(=N\NC(=S)NCCc1ccccc1)c1cccs1,-,41,51,-,-,-,46,
Cc1cc(C)nc(OC(C(=O)O)C(OCc2ccccc2)(c2ccccc2)c2ccccc2)n1 (stereo not given),-,97,-,-,-,-,.,

# Assay outcomes deposited in PubChem by several laboratories.
